Assay results published in PubChem BioAssay (NCATS).
Records with an inconclusive call do not appear. Entries that show only a call come without a potency. Unmarked numbers belong to inactive results. Calls of active or inactive are those of the source. Calls come from the whole dose curve; as a rule, active = well fitted cell-killing curve with a large enough effect; inconclusive = small, poorly fitted or top-dose-only effect, or effect the other way; inactive = flat fitted curve, though single readings scatter.

Columns and labels:
Experiment in all cases: Primary qHTS to identify gynecologic anti-cancer compounds using libraries of approved drugs and bioactive compounds (AID 1345084); note: nearly all actives have a fitted effect of over 55% in size
[1] = system: C33A; conditions: Gynecologic cancer cell panel viability, ATPlite luminescence, 48 h; series mostly up to 57.5 µM
Outline: (§1)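 Measured: luminescence after ATPlite addition (15 min, RT). Exposure: 48 h, 37 C, 5% CO2.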

[2] = system: CAOV3; conditions: Gynecologic cancer cell panel viability, ATPlite luminescence, 48 h; series mostly up to 57.5 µM
Outline: as §1

[3] = system: CASKI; conditions: Gynecologic cancer cell panel viability, ATPlite luminescence, 48 h; series mostly up to 57.5 µM
Outline: as §1

[4] = system: Es-2; conditions: Gynecologic cancer cell panel viability, ATPlite luminescence, 48 h; series mostly up to 57.5 µM
Outline: as §1

[5] = system: HeLa; conditions: Gynecologic cancer cell panel viability, ATPlite luminescence, 48 h; series mostly up to 57.5 µM
Outline: as §1

[6] = system: Hek293T; conditions: Gynecologic cancer cell panel viability, ATPlite luminescence, 48 h, control line for the selectivity index; series mostly up to 57.5 µM
Outline: as §1

[7] = system: JEG-3; conditions: Gynecologic cancer cell panel viability, ATPlite luminescence, 48 h; series mostly up to 57.5 µM
Outline: as §1
Potency is the fitted concentration of half-maximal effect.

## O=C1CC[C@H](C(=O)N2CCCCC2)N1
[1]
  Potency: inactive
[2]
  Potency: inactive
[3]
  Potency: inactive
[4]
  Potency: inactive
[5]
  Potency: inactive
[6]
  Potency: inactive
[7]
  Potency: inactive

## CN1CCCN(C(c2ccccc2)c2ccc(Cl)cc2)CC1 (stereo unspecified)
[1]
  Potency: inactive
[2]
  Potency: inactive
[4]
  Potency: inactive
[5]
  Potency: inactive
[7]
  Potency: inactive

## COc1c(N2C[C@@H]3CCCN[C@@H]3C2)c(F)cc2c(=O)c(C(=O)O)cn(C3CC3)c12
[1]
  Potency: inactive
[2]
  Potency: inactive
[3]
  Potency: inactive
[4]
  Potency: inactive
[5]
  Potency: inactive
[6]
  Potency: inactive
[7]
  Potency: inactive

## CCCCCC(=O)O[C@]1(C(C)=O)CC[C@H]2[C@@H]3CCC4=CC(=O)CC[C@]4(C)[C@H]3CC[C@@]21C
[2]
  Potency: inactive
[3]
  Potency: inactive
[4]
  Potency: inactive
[7]
  Potency: inactive

## CCCC(=O)c1cc(O)c(O)cc1O
[1]
  Potency: inactive
[3]
  Potency: inactive
[4]
  Potency: inactive
[5]
  Potency: inactive
[6]
  Potency: inactive
[7]
  Potency: inactive

## CN(C)[C@@H]1C(=O)C(C(N)=O)=C(O)[C@@]2(O)C(=O)C3=C(O)c4c(O)cccc4C[C@H]3C[C@@H]12
[1]
  Potency: inactive
[2]
  Potency: inactive
[3]
  Potency: inactive
[4]
  Potency: inactive
[5]
  Potency: inactive
[6]
  Potency: inactive
[7]
  Potency: inactive

## CC(C)(c1ccc(O)cc1)c1ccc(O)cc1
[1]
  Potency: inactive
[2]
  Potency: inactive
[3]
  Potency: inactive
[4]
  Potency: inactive
[5]
  Potency: inactive
[6]
  Potency: inactive
[7]
  Potency: inactive

## C[C@@H](O[C@H]1OCCN(Cc2n[nH]c(=O)[nH]2)[C@H]1c1ccc(F)cc1)c1cc(C(F)(F)F)cc(C(F)(F)F)c1
[1]
  Potency: inactive
[2]
  Potency: inactive
[3]
  Potency: inactive
[4]
  Potency: inactive
[6]
  Potency: inactive
[7]
  Potency: inactive

## O=C1NC2CCCCN2C12CCN(CCCN1c3ccccc3CCc3ccc(Cl)cc31)CC2 (stereo unspecified)
[1]
  Potency: inactive
[5]
  Potency: inactive
[7]
  Potency: inactive

## CO/N=C(/C(=O)N[C@@H]1C(=O)N2C(C(=O)[O-])=C(C[n+]3ccn4ncccc43)CS[C@H]12)c1nsc(N)n1
[1]
  Potency: inactive
[2]
  Potency: inactive
[3]
  Potency: inactive
[4]
  Potency: inactive
[5]
  Potency: inactive
[6]
  Potency: inactive
[7]
  Potency: inactive

## Nc1ccc(O)cc1
[1]
  Potency: inactive
[2]
  Potency: inactive
[3]
  Potency: inactive
[4]
  Potency: inactive
[6]
  Potency: inactive
[7]
  Potency: inactive

## O=C1NC(c2cccc([N+](=O)[O-])c2)=CCN1c1ccccc1O
[1]
  Potency: inactive
[2]
  Potency: inactive
[4]
  Potency: inactive
[5]
  Potency: inactive

## C=CCNc1nc(NCC=C)nc(N2CCN(C(c3ccc(F)cc3)c3ccc(F)cc3)CC2)n1
[1]
  Potency: inactive
[3]
  Potency: inactive
[4]
  Potency: inactive
[5]
  Potency: inactive
[7]
  Potency: inactive

## O=C(c1ccccc1)c1ccccc1
[1]
  Potency: inactive
[2]
  Potency: inactive
[3]
  Potency: inactive
[4]
  Potency: inactive
[5]
  Potency: inactive
[6]
  Potency: inactive
[7]
  Potency: inactive

## CCOC(=O)c1ccc(O)c(O)c1
[1]
  Potency: inactive
[2]
  Potency: inactive
[3]
  Potency: inactive
[4]
  Potency: inactive
[5]
  Potency: inactive
[6]
  Potency: inactive
[7]
  Potency: inactive

## O=[N+]([O-])c1ccc(-c2nc(-c3ccc(F)cc3)c(-c3ccncc3)[nH]2)cc1
[1]
  Potency: inactive
[3]
  Potency: inactive
[4]
  Potency: inactive
[5]
  Potency: inactive
[6]
  Potency: inactive
[7]
  Potency: inactive

## N[C@@H](Cn1ccc(=O)c(O)c1)C(=O)O
[1]
  activity change, negative = cytotoxicity: 19.3% [at 6.55 µM]
[2]
  activity change, negative = cytotoxicity: 11.6% [at 6.55 µM]
[3]
  activity change, negative = cytotoxicity: 1.33% [at 6.55 µM]
[4]
  activity change, negative = cytotoxicity: 4.8% [at 6.55 µM]
[5]
  activity change, negative = cytotoxicity: -0.102% [at 6.55 µM]
[6]
  activity change, negative = cytotoxicity: -0.477% [at 6.55 µM]
[7]
  activity change, negative = cytotoxicity: 1.6% [at 6.55 µM]

## CC(=O)Nc1ccn(C2COC(COC(=O)c3ccccc3)O2)c(=O)n1 (stereo unspecified)
[1]
  Potency: inactive
[3]
  Potency: inactive
[5]
  Potency: inactive
[6]
  Potency: inactive
[7]
  Potency: inactive

## COc1ccc(-n2nc(CCC(=O)N(C)O)cc2-c2ccc(Cl)cc2)cc1
[1]
  Potency: inactive
[2]
  Potency: inactive
[3]
  Potency: inactive
[5]
  Potency: inactive
[6]
  Potency: inactive

## CC(C(O)c1ccccc1)N(C)CCOC(c1ccccc1)c1ccccc1 (stereo unspecified)
[4]
  Potency: inactive
[5]
  Potency: inactive

## Cc1cccc(N(C)C(=S)Oc2ccc3c(c2)C2CCC3C2)c1 (stereo unspecified)
[1]
  Potency: inactive
[3]
  Potency: inactive
[5]
  Potency: inactive
[6]
  Potency: inactive
[7]
  Potency: inactive

## N#C/C(=C1/SC[C@@H](c2ccc(Cl)cc2Cl)S1)n1ccnc1
[1]
  Potency: inactive
[2]
  Potency: inactive
[3]
  Potency: inactive
[4]
  Potency: inactive
[5]
  Potency: inactive
[6]
  Potency: inactive
[7]
  Potency: inactive

## COc1ccc([C@@H]2Sc3ccccc3NC(=O)[C@@H]2O)cc1
[1]
  Potency: inactive
[2]
  Potency: inactive
[3]
  Potency: inactive
[4]
  Potency: inactive
[5]
  Potency: inactive
[7]
  Potency: inactive

## O=C1[C@@H]2[C@H]3CC[C@H](C3)[C@@H]2C(=O)N1CCCCN1CCN(c2ncccn2)CC1
[1]
  Potency: inactive
[2]
  Potency: inactive
[3]
  Potency: inactive
[4]
  Potency: inactive
[5]
  Potency: inactive
[6]
  Potency: inactive
[7]
  Potency: inactive

## C[C@H](N)C(=O)N[C@@H](C)C(=O)NC1[C@H]2CN(c3nc4c(cc3F)c(=O)c(C(=O)O)cn4-c3ccc(F)cc3F)C[C@@H]12 (stereo partly specified)
[1]
  Potency: inactive
[2]
  Potency: inactive
[3]
  Potency: inactive
[4]
  Potency: inactive
[5]
  Potency: inactive
[7]
  Potency: inactive

## CC(NN)c1ccccc1 (stereo unspecified)
[1]
  Potency: inactive
[2]
  Potency: inactive
[3]
  Potency: inactive
[4]
  Potency: inactive
[5]
  Potency: inactive
[6]
  Potency: inactive
[7]
  Potency: inactive

## O=C1NC(=O)/C(=C/c2ccc3c(c2)OC(F)(F)O3)S1
[1]
  Potency: inactive
[2]
  Potency: inactive
[3]
  Potency: inactive
[6]
  Potency: inactive

## Cc1nn(-c2ccccc2)c(C)c1/C=N/N1CCN(Cc2ccccc2)CC1
[1]
  Potency: inactive
[2]
  Potency: inactive
[3]
  Potency: inactive
[4]
  Potency: inactive
[5]
  Potency: inactive
[6]
  Potency: inactive
[7]
  Potency: inactive

## CC(NCCC(c1ccccc1)c1ccccc1)c1ccccc1 (stereo unspecified)
[4]
  Potency: inactive
[5]
  Potency: inactive
[6]
  Potency: inactive
[7]
  Potency: inactive

## CC(C)N(CCC(=O)c1ccc2ccccc2c1)Cc1ccccc1
[1]
  Potency: inactive
[3]
  Potency: inactive
[4]
  Potency: inactive
[5]
  Potency: inactive
[6]
  Potency: inactive
[7]
  Potency: inactive

## CCCC(=O)O[C@]1(C(=O)CCl)[C@@H](C)C[C@H]2[C@@H]3CCC4=CC(=O)C=C[C@]4(C)[C@@]3(F)C(=O)C[C@@]21C
[1]
  Potency: inactive
[3]
  Potency: inactive
[4]
  Potency: inactive
[5]
  Potency: inactive
[7]
  Potency: inactive

## Nc1c2ccccc2nc2ccccc12
[4]
  Potency: 14.1 µM (active)
[6]
  Potency: 8.91 µM (active)

## CC1CN(c2cc3c(cc2F)c(=O)c(C(=O)O)cn3-c2ccc(F)cc2F)CCN1 (stereo unspecified)
[1]
  Potency: inactive
[2]
  Potency: inactive
[3]
  Potency: inactive
[4]
  Potency: inactive
[5]
  activity change, negative = cytotoxicity: 5.19% [at 6.55 µM]
[6]
  activity change, negative = cytotoxicity: -5.43% [at 6.55 µM]
[7]
  activity change, negative = cytotoxicity: 13.6% [at 6.55 µM]

## O=C1Nc2ccccc2C1(c1ccc(O)cc1)c1ccc(O)cc1
[3]
  Potency: inactive
[4]
  Potency: inactive
[5]
  Potency: inactive
[6]
  Potency: inactive
[7]
  Potency: inactive

## Clc1ccc2c(c1)N=C(N1CCNCC1)c1ccccc1N2
[1]
  Potency: inactive
[2]
  Potency: inactive
[3]
  Potency: inactive
[4]
  Potency: inactive
[5]
  Potency: inactive
[6]
  Potency: inactive
[7]
  Potency: inactive

## COC(=O)[C@H]1[C@H]2C[C@@H]3c4[nH]c5cc(OC)ccc5c4CCN3C[C@H]2C[C@@H](OC(=O)/C=C/c2ccc(O)c(OC)c2)[C@@H]1OC
[1]
  Potency: inactive
[3]
  Potency: inactive
[4]
  Potency: inactive
[5]
  Potency: inactive
[6]
  Potency: inactive

## C/C(=C(/OCCOc1ccc(Cl)cc1)c1ccc(Cl)cc1Cl)n1ccnc1
[1]
  Potency: inactive
[3]
  Potency: inactive
[4]
  Potency: inactive
[5]
  Potency: inactive
[6]
  Potency: inactive
[7]
  Potency: inactive

## COc1cc2nc(Cl)nc(N)c2cc1OC
[1]
  Potency: inactive
[3]
  Potency: inactive
[4]
  Potency: inactive
[5]
  Potency: inactive
[6]
  Potency: inactive
[7]
  Potency: inactive

## COC(=O)C1=CO[C@@H](O)[C@@H]2C(CO)=CC[C@H]12
[1]
  Potency: inactive
[3]
  Potency: inactive
[4]
  Potency: inactive
[5]
  Potency: inactive
[6]
  Potency: inactive
[7]
  Potency: inactive
